Data taken from the supplement of paper PMC10646978.
± gives the standard deviation.

How the values were obtained:
Conditions in all cases: modulator concentration 10 µM
[1] = tested on: RAW-Dual (murine macrophage reporter line); test: NF-kB reporter (SEAP) activity fold change vs agonist alone; higher = enhanced NF-kB activity
Procedure, shortened: (§1)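 Compound reached 10 μM final in each well by pin transfer, onto RAW-Dual murine macrophage reporter cells seeded at 50 000 per well in 384-well plates. After 1 hour at 37 °C, the cells were stimulated overnight with a PRR agonist. SEAP in the supernatant was read with QUANTI-Blue at 620 nm absorbance for NF-κB, and Lucia luciferase was read with QUANTI-Luc luminescence for IRF. Each signal was turned into fold change against the mean agonist-only control on the same plate, and two replicate plates were averaged with propagated errors.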

[2] = tested on: RAW-Dual (murine macrophage reporter line); test: IRF reporter (Lucia luciferase) activity fold change vs agonist alone; higher = enhanced IRF activity
Procedure, shortened: as §1

[3] = tested on: RAW-Dual (murine macrophage reporter line); test: viability score (confluency relative to resting cells, overnight) (fraction); higher = more viable, active = viable (0.7 or more)
Procedure, shortened: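 RAW-Dual macrophages in 384-well plates were exposed overnight to compound at 10 μM final. Confluency was imaged with IncuCyte, and two confluency masks were generated with IncuCyte software over all imaged wells. The viability score is confluency expressed relative to resting cells. Compounds were called viable if both masks exceeded 70% of resting cells.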

[4] = agonist: CpG ODN 1826 0.5 ug/mL

Structure (SMILES) | NF-kB reporter [1, 4] | NF-kB reporter ([1]; agonist: LPS 0.1 ug/mL) | NF-kB reporter ([1]; agonist: MPLA […]) | IRF reporter ([2]; agonist: 3'3'-cGAMP 10 ug/mL) | IRF reporter ([2]; agonist: LPS 0.1 ug/mL) | IRF reporter ([2]; agonist: MPLA […]) | viability score [3]
O=C(Nc1ccccn1)c1ccc(OCC2CCCO2)nc1 (centres undefined) | 1.12 ± 0.064 | 1.02 ± 0.077 | 1 ± 0.031 | 0.936 ± 0.077 | 1.04 ± 0.059 | 1.04 ± 0.1 | 0.997 (active)
Nc1nc(=O)n([C@@H]2CS[C@H](CO)O2)cc1F | 1.59 ± 0.24 | 1.3 ± 0.46 | 1.21 ± 0.073 | 0.62 ± 0.15 | 0.98 ± 0.22 | 0.836 ± 0.21 | 1 (active)
Cc1nc[nH]c1CN1CCc2c(c3ccccc3n2C)C1=O.Cl | 1.13 ± 0.28 | 1.08 ± 0.12 | 0.903 ± 0.08 | 0.903 ± 0.041 | 1.31 ± 0.2 | 1.12 ± 0.11 | 1 (active)
COC(=O)CCS(=O)(=O)c1ccc2ccccc2c1 | 0.886 ± 0.055 | 1.01 ± 0.1 | 1.05 ± 0.091 | 1.08 ± 0.059 | 1.31 ± 0.16 | 1.06 ± 0.095 | 0.995 (active)
Cc1ccc(=O)n(-c2ccccc2)c1 | 0.979 ± 0.079 | 0.981 ± 0.098 | 0.968 ± 0.038 | 0.979 ± 0.077 | 0.975 ± 0.13 | 0.976 ± 0.092 | 1 (active)
CCOC(=O)C1=C(Nc2ccccc2)SC(=Cc2ccc(O)c(OCC)c2)C1=O | 1.1 ± 0.093 | 1.03 ± 0.07 | 1.15 ± 0.18 | 1.1 ± 0.036 | 1.26 ± 0.12 | 1.12 ± 0.16 | 1.01 (active)
CN(C)C1C(O)=C(C(N)=O)C(=O)C2(O)C(O)=C3C(=O)c4c(O)ccc(Cl)c4C(O)C3CC12.Cl (centres undefined) | 1.37 ± 0.35 | 1.1 ± 0.067 | 1.01 ± 0.067 | 0.894 ± 0.038 | 1.19 ± 0.14 | 1.08 ± 0.15 | 0.991 (active)
CC1(C)Cc2cccc(OCC(=O)NCc3ccccn3)c2O1 | 0.948 ± 0.064 | 1 ± 0.1 | 0.986 ± 0.045 | 0.896 ± 0.034 | 1.02 ± 0.048 | 0.906 ± 0.087 | 0.996 (active)
Oc1ccc(-c2cnc(-c3ccc(O)cc3)nc2)cc1 | 0.924 ± 0.22 | 0.965 ± 0.091 | 1.42 ± 0.1 | 0.347 ± 0.017 | 0.555 ± 0.08 | 0.591 ± 0.16 | 0.927 (active)
CCOc1nc2cccc(C(=O)OC(C)OC(=O)OC3CCCCC3)c2n1Cc1ccc(-c2ccccc2-c2nnn[nH]2)cc1 (centres undefined) | 0.672 ± 0.089 | 0.762 ± 0.062 | 0.976 ± 0.092 | 1.1 ± 0.051 | 1.31 ± 0.089 | 1.47 ± 0.13 | 1.02 (active)
O=C(CC1(Cc2ccc(I)cc2)C(=O)c2ccccc2C1=O)c1ccccc1 | 0.803 ± 0.073 | 0.876 ± 0.046 | 1.02 ± 0.091 | 0.953 ± 0.044 | 1.42 ± 0.12 | 1.59 ± 0.17 | 0.996 (active)
COc1ccc(Cl)cc1C(=O)N1CCC(S(=O)(=O)c2nncn2C)CC1 | 0.944 ± 0.051 | 1.04 ± 0.11 | 0.858 ± 0.038 | 1 ± 0.052 | 1.19 ± 0.085 | 1.11 ± 0.29 | 0.994 (active)
Cc1ccc(NC(=O)CN2C(=O)c3ccccc3C2=O)c(C(=O)O)c1 | 0.789 ± 0.077 | 0.894 ± 0.057 | 1.05 ± 0.091 | 0.982 ± 0.049 | 1.32 ± 0.098 | 1.5 ± 0.18 | 1.02 (active)
Nc1ccccc1S(N)(=O)=O [Prestw-913] | 0.95 ± 0.19 | 1.07 ± 0.13 | 1.04 ± 0.092 | 0.943 ± 0.062 | 0.991 ± 0.23 | 1.1 ± 0.2 | 0.995 (active)
Cl.Cn1cc(C(=O)[C@@H]2CCc3nc[nH]c3C2)c2ccccc21 | 0.806 ± 0.078 | 0.83 ± 0.11 | 0.878 ± 0.027 | 0.906 ± 0.056 | 0.973 ± 0.11 | 1.01 ± 0.078 | 0.997 (active)
Cc1nnc(NC(=O)c2cccc([N+](=O)[O-])c2)s1 | 1.03 ± 0.084 | 0.97 ± 0.093 | 0.999 ± 0.038 | 1.05 ± 0.25 | 1.06 ± 0.049 | 1.09 ± 0.15 | 1 (active)
Cc1cc(C)n(CCCN2C(=O)c3cccc4cccc(c34)C2=O)n1 | 0.926 ± 0.084 | 1.04 ± 0.083 | 0.955 ± 0.11 | 0.993 ± 0.054 | 1.09 ± 0.075 | 1.14 ± 0.088 | 1.01 (active)
CCN(CC)c1ccc(C=Nn2nnnc2N)c(O)c1 | 1.01 ± 0.078 | 0.869 ± 0.1 | 1.13 ± 0.11 | 0.942 ± 0.039 | 1.06 ± 0.13 | 1.44 ± 0.29 | 0.955 (active)
COc1ccc(CNC2CCCc3ccccc32)c(OC)c1C (centres undefined) | 0.166 ± 0.016 | 0.504 ± 0.058 | 1.09 ± 0.1 | 1.24 ± 0.04 | 1.21 ± 0.14 | 1.42 ± 0.29 | 0.192 (inactive)
O=c1cc(-c2ccccc2)oc2cc(O)c(O)c(O)c12 | 1.51 ± 0.5 | 1.09 ± 0.075 | 1.2 ± 0.15 | 0.649 ± 0.034 | 1 ± 0.15 | 0.967 ± 0.12 | 0.992 (active)
COC(=O)C1C(O)CCC2CN3CCc4c([nH]c5ccccc45)C3CC21.Cl (centres undefined) | 1.19 ± 0.28 | 0.917 ± 0.076 | 0.906 ± 0.058 | 0.92 ± 0.1 | 1.15 ± 0.25 | 1.23 ± 0.15 | 0.995 (active)
CN1CCN(c2ccc(-c3cccc(NC(=O)COc4ccc(Cl)cc4)c3)nn2)CC1 | 0.24 ± 0.029 | 0.966 ± 0.053 | 0.891 ± 0.021 | 0.572 ± 0.032 | 0.946 ± 0.057 | 0.966 ± 0.081 | 0.97 (active)
CC(Oc1ccccc1)C(=O)NC1CC(C)(C)NC(C)(C)C1 (centres undefined) | 0.76 ± 0.059 | 0.966 ± 0.085 | 1.06 ± 0.1 | 0.993 ± 0.045 | 1.26 ± 0.079 | 1.35 ± 0.14 | 1.02 (active)
CCCCN(CCCC)CC(=O)Nc1c2c(nc3ccccc13)CCC2.O=C(O)C(=O)O | 0.63 ± 0.035 | 1.1 ± 0.067 | 1.15 ± 0.068 | 1.38 ± 0.053 | 1.98 ± 0.13 | 0.98 ± 0.15 | 0.308 (inactive)
NC(=O)c1ncn(C2OC(CO)C(O)C2O)c1O (centres undefined) | 0.931 ± 0.076 | 0.895 ± 0.088 | 0.917 ± 0.1 | 1.04 ± 0.037 | 1.32 ± 0.16 | 1.46 ± 0.2 | 1.01 (active)
O=C(NCC(O)Cc1ccccc1)Nc1ccc(F)cc1 (centres undefined) | 0.893 ± 0.096 | 0.969 ± 0.077 | 1.08 ± 0.064 | 1.04 ± 0.048 | 1.28 ± 0.3 | 1.36 ± 0.37 | 0.971 (active)
CC12CCC3c4ccc(O)cc4CCC3C1CC(O)C2O (centres undefined) | 1.17 ± 0.28 | 1.28 ± 0.075 | 1.24 ± 0.093 | 0.596 ± 0.022 | 1.39 ± 0.16 | 1.44 ± 0.14 | 0.97 (active)
